Assay results from PubChem BioAssay (NCATS).
Values without a mark were called inactive. Calls come from the whole dose curve; as a rule, active = well fitted inhibition curve with a large enough effect; inconclusive = small, poorly fitted or top-dose-only effect; inactive = flat fitted curve, though single readings scatter.

test system: Nanoluciferase (engineered Oplophorus gracilirostris luciferase); assay: Primary Nanoluciferase (NLuc) qHTS assay for identification of artifact compounds. (AID 1845222); settings: NLuc-conditioned medium, Nano-Glo luminescence, 5 min; series mostly up to 54.1 µM; activity, negative = inhibition: at the top concentration;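 note: NLuc secreted into diluted conditioned medium of S16 cells; 0% = DMSO and -100% = no enzyme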
Summary of the method: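 S16 cell supernatant NLuc, 1:55; cpds qHTS; 15 min RT dark; Nano-Glo substrate 1:100, 5 min; luminescence; Hill fit of % inhibition.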

| SMILES | activity, negative = inhibition |
| --- | --- |
| COCCN1CCC(C(=O)NO)(S(=O)(=O)c2ccc(Oc3ccc(OC(F)(F)F)cc3)cc2)CC1 | -2.03% |
| Cc1onc(-c2c(Cl)cccc2Cl)c1CC(=O)NCc1ccc(OCC(F)(F)F)nc1 | 2.33% |
| CC1(C)CC[C@]2(C(=O)O[C@@H]3O[C@H](CO)[C@@H](O)[C@H](O)[C@H]3O)CC[C@]3(C)C(=CCC4[C@@]5(C)CC[C@H](O[C@@H]6O[C@H](C(=O)O)[C@@H](O[C@@H]7O[C@H](CO)[C@@H](O)[C@H](O)[C@H]7O)[C@H](O)[C@H]6O)C(C)(C)C5CC[C@]43C)C2C1 (some centres undefined) | 4.13% [at 11.6 µM] |
| CN[C@H](CNC(=O)N1CCC[C@@H]([C@@H](OCCNC(=O)OC)c2cccc(Cl)c2)C1)C[C@H]1CCCOC1 | 2.99% |
| COC(=O)C1=CO[C@@H](O[C@@H]2O[C@H](CO[C@@H]3O[C@H](CO)[C@@H](O)[C@H](O)[C@H]3O)[C@@H](O)[C@H](O)[C@H]2O)[C@@H]2C(CO)=CC[C@H]12 | 4.25% [at 25.7 µM] |
| CC(C)Oc1ccc(-c2nc(-c3cccc4c3CCC4NCCC(=O)O)no2)cc1C#N (centres undefined) | -0.219% |
| C/C=C1/[C@H](O[C@@H]2O[C@H](CO)[C@@H](O)[C@H](O)[C@H]2O)OC=C(C(=O)OC)[C@H]1CC(=O)OCCc1ccc(O)c(O)c1 | -3.95% [at 25.7 µM] |
| COc1c2cc(c(O)c1OC)CCCCC(O)CCc1ccc(O)c-2c1 (centres undefined) | -2.82% |
| COC(=O)C1=CO[C@@H](O[C@@H]2O[C@H](CO)[C@@H](O)[C@H](O)[C@H]2O)[C@@H]2[C@@H](C)[C@@H](O)C(O)[C@H]12 (some centres undefined) | 4.89% [at 25.7 µM] |
| CC1(C)CC[C@]2(C(=O)O[C@@H]3O[C@H](CO)[C@@H](O)[C@H](O)[C@H]3O)CC[C@]3(C)C(=CCC4[C@@]5(C)CC[C@H](O[C@@H]6O[C@H](C(=O)O)[C@@H](O)[C@H](O)[C@H]6OC6OC(CO)C(O)C(O)C6O)C(C)(C)C5CC[C@]43C)[C@@H]2C1 (some centres undefined) | 0.31% [at 11.6 µM] |
| COC(=O)C1=COC(O[C@@H]2O[C@H](COC(=O)/C=C/c3ccc(O)cc3)[C@@H](O)[C@H](O)[C@H]2O)C2C(CO)=CCC12 (some centres undefined) | 3.94% [at 25.7 µM] |
| NC(Cc1c[nH]c2ccc(O)cc12)C(=O)O (centres undefined) | -7.04% |
| COc1cccc2c1c(O)c(C(=O)N(C)c1ccc(C(F)(F)F)cc1)c(=O)n2C | -0.589% |
| CCC1OC(=O)C(C)CC(C)C(=O)/C(C)=C/C(C)C(=O)/C=C/C1(C)O (centres undefined) | 3.72% |
| CC1(C)OC(=O)C=C[C@@]2(C)C1CC(=O)[C@]1(C)C2CC[C@@]2(C)[C@H](c3ccoc3)OC(=O)[C@H]3O[C@]321 (some centres undefined) | -0.127% [at 25.7 µM] |
| CC[C@H](NC(=O)c1c(O)c(-c2ccccc2)nc2ccccc12)c1ccccc1 | -19.8% |
| C[C@@H]1O[C@@H](O[C@@H]2[C@@H](O)[C@H](O[C@@H]3[C@@H](O)[C@@H](O)[C@H](O[C@H]4[C@H](OC(=O)[C@]56CCC(C)(C)C[C@H]5C5=CCC7[C@@]8(C)C[C@H](O)[C@H](O[C@@H]9O[C@H](C(=O)O)[C@@H](O)[C@H](O)[C@H]9O)[C@@](C)(CO)C8[C@H](O)C[C@@]7(C)[C@]5(C)C[C@H]6O)O[C@@H](CO)[C@@H]4O)O[C@H]3C)OC[C@H]2O)[C@H](O)[C@H](O)[C@H]1O (some centres undefined) | 4.49% [at 11.6 µM] |
| Cc1ccc(-c2c(-c3nn(C)c4ncnc(N5CC[C@H](N6CCCCC6)C5)c34)cnn2C)cc1 | 0% |
| CC1(C)CC[C@]2(C(=O)O)CC[C@]3(C)C(=CCC4[C@@]5(C)C[C@@H](O)[C@H](O)[C@@](C)(CO)C5[C@H](O)C[C@]43C)[C@@H]2C1 (some centres undefined) | 4.75% [at 25.7 µM] |
| COc1cccc(OC)c1-c1nc(C(=O)N[C@@H](CC(C)C)C(=O)O)cn1-c1ccnc2cc(Cl)ccc12 | 2.18% |

| SMILES | activity, negative = inhibition |
| --- | --- |
| CC12CC(c3ccoc3)OC(=O)C1CCC1(C)C2CCC(O)C1(C)O (centres undefined) | -17.6% |
| C[C@@H]1CC[C@]2(C(=O)O[C@@H]3O[C@H](CO[C@@H]4O[C@H](CO)[C@@H](O)[C@H](O)[C@H]4O)[C@@H](O)[C@H](O)[C@H]3O)CC[C@]3(C)C(=CCC4[C@@]5(C)CC[C@H](O)[C@](C)(C(=O)O)C5CC[C@]43C)[C@@H]2[C@]1(C)O (some centres undefined) | 2.17% [at 11.6 µM] |
| COc1cc(/C=C/C(=O)O[C@H]2[C@H](O)[C@@H](CO)O[C@@]2(CO)O[C@H]2O[C@H](CO)[C@@H](O)[C@H](O)[C@H]2O)cc(OC)c1O | 2.68% [at 25.7 µM] |
| CC12CC34CC(O)C5C(CO)(CO)CC(=O)CC5(C)C3CC1C2C4 (centres undefined) | 2.29% |
| CC(=O)OCC1OC(O[C@H]2CC[C@@]3(C)C(CC[C@]4(C)C3CC=C3[C@@H]5CC(C)(C)CC[C@]5(C(=O)O)CC[C@]34C)[C@]2(C)CO)C(O)C(O)C1OC1OC(C)C(O)C(OC2OCC(O)C(O)C2O)C1O (some centres undefined) | 3.41% [at 11.6 µM] |
| COc1cccc(Cn2ncc3c4sc(S(C)=O)cc4n(C)c3c2=O)c1 (centres undefined) | 2.45% |
| CCCNCCOc1ccc(NC(=O)c2c[nH]c3c2C(=O)CCC3)cc1F | 2.85% |
| C/C=C(/C)C(=O)OC1C2OC2C2(CO2)C2C3OC(=O)C(C)C3CCC12C (centres undefined) | -21.7% |
| CC(=O)OC1CCC2(C)C(CCC3(C)C2CC=C2C4CC(C)(C)CCC4(C)CCC23C)C1(C)C(=O)O (centres undefined) | 3.75% [at 25.7 µM] |
| COc1cnc(-c2ccc(Cn3c(CC(C)(C)C(=O)O)c(SC(C)(C)C)c4cc(OC[C@@H]5Cc6ccccc6N5C(C)=O)ccc43)cc2)nc1 | 0% |
| C=C(C)[C@@H]1CC[C@]2(C(=O)O)CC[C@]3(C)[C@H](CCC4[C@@]5(C)CCC(=O)C(C)(C)C5C(O)C[C@]43C)C12 (some centres undefined) | -1.3% [at 25.7 µM] |
| CC1=C2C[C@H]3OC(=O)[C@H](O)[C@@]4(O)[C@@H](C)[C@@H](O)[C@H](O)C([C@@]2(C)[C@H](O)[C@@H](O)C1)[C@@]34C (some centres undefined) | 0.883% |
| C=CC(C)(O)CC/C=C(\C)C(=O)O[C@@H]1[C@@H](O)[C@H](OC(C)(C=C)CC/C=C(\C)C(=O)O)O[C@H](CO)[C@H]1OC(=O)/C(C)=C/CCC(C)(O)C=C (some centres undefined) | -1.04% [at 25.7 µM] |
| NC[C@H]1CCC[C@@H](CNC(=O)[C@@H](Cc2c[nH]c3ccccc23)NC(=O)N2CCC3(C=Cc4ccccc43)CC2)C1 | 1.01% |
| CCC(C)/C=C(C)/C=C/C1=CC2=C(Cl)C(=O)C(C)(OC(C)=O)C(=O)C2=CN1C(CC(=O)O)C(=O)O (centres undefined) | -10.9% [at 25.7 µM] |
| CC1=CCC[C@@H]2[C@](CCc3ccoc3)(C(=O)O)[C@H](C)CC[C@@]12C | 1.16% |
| C=C1C(O)C(O)C2(CC3C(C)=CCC4C(C)(C(=O)O)CCCC34C)OC2C1O (centres undefined) | -0.83% |
| CCC(C)C(=O)OC[C@H]1O[C@H](O[C@H]2O[C@H](CO)[C@@H](O)[C@H](O)[C@H]2O)[C@H](O)[C@@H](O)[C@@H]1O (some centres undefined) | 3.32% [at 25.7 µM] |
| C=CCC1=C[C@]2(OC)[C@H](C)[C@@H](c3ccc(OC)c(OC)c3)O[C@]2(OC)CC1=O | -3.97% |
